From PMC4336329 (PLoS ONE, 2015)
About 14,000 (4.5%) of roughly 310,000 compounds showed an effect of 50% or more. The effect is printed as a negative number. The full list was thinned out, with strong results kept by preference.

Biological target: human ether-à-go-go-related gene (hERG) potassium channel (human, UniProt Q12809)
Assay: primary screen, population patch clamp on CHO cells stably expressing hERG; higher = less effect of the substance
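Also: peak tail current of the secondary pulse compared with the same well before compound.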

human ether-à-go-go-related gene (hERG) potassium channel, sequence (Q12809 whole entry, looked up): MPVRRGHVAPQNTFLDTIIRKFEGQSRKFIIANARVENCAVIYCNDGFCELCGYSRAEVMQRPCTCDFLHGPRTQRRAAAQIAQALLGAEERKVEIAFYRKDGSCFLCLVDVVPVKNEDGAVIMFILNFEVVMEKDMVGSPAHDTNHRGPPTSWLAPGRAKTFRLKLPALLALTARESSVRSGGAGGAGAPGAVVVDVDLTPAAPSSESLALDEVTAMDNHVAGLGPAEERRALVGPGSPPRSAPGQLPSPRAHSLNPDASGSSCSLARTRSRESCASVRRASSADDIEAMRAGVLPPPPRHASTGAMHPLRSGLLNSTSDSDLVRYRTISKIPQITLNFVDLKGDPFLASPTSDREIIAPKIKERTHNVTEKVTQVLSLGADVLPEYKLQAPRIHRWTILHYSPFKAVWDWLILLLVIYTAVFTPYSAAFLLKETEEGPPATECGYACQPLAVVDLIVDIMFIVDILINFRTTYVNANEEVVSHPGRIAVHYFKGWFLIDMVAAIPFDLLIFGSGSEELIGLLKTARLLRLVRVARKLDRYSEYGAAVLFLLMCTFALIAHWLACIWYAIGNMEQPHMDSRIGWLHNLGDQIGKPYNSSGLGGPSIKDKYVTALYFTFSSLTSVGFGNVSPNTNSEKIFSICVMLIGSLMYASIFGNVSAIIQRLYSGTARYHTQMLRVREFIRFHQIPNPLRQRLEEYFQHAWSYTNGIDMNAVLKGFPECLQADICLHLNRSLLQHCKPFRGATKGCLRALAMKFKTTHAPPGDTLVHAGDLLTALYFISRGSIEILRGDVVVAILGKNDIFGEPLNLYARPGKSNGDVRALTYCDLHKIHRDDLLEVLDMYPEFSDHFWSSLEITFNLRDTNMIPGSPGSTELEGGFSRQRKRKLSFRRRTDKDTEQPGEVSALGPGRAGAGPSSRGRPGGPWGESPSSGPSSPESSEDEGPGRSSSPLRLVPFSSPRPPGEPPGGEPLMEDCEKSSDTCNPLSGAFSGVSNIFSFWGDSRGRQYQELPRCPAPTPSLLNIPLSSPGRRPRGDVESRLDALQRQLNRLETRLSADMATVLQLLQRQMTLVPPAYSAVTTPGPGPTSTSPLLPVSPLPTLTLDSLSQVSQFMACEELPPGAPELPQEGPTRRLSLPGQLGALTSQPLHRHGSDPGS

SMILES	hERG current change (%, negative = inhibition) at 10uM
Clc1cncc(Cl)c1N/N=C/c1ccccc1	-1.37%
COc1cc(Cl)c(C)cc1NC(=O)c1ccc2c(c1)OCO2	19%
OCc1ccccc1CN1CCCCCC1	-9.62%
Cc1ccc(SCc2nc3ccccc3n2CC(=O)Nc2ccc(Cl)cc2)cc1	-8.31%
COc1cc(SC)ccc1C(=O)OCC(=O)NC1CC1	7.53%
O=C(N=Nc1c(O)[nH]c2ccccc12)c1ccc2c(c1)OCO2	6.09%
CCOc1ccc(Oc2ccc(Cl)cc2N)cc1.Cl	2.9%
CCN(CC)c1cc(C)c2cc(NC(=O)c3ccccc3F)ccc2n1	-81.3%
O=C(CCS(=O)(=O)c1cccc2nonc12)N1CCOCC1	14.6%
COc1ccc(CCNC2CCC(c3ccccc3)CC2)cc1 (centres unmarked)	-70.8%
O=C(NCCO)c1cc([N+](=O)[O-])cc2c1C=Cc1ccccc1O2	-31.4%
CCOC(=O)c1c(C)nsc1NCc1ccccc1	5.94%
COc1ccc(NC(=S)NCc2ccco2)cc1	9.23%
O=c1c2ccc([N+](=O)[O-])cc2ncn1CCOc1ccccc1	-8.16%
COc1ccc(C(O)(CCN2CCCCC2)C2CCCCC2)cc1.Cl (centres unmarked)	-27.4%
COc1ccc(S(=O)(=O)N2CCCOC2CNC(=O)C(=O)NCc2ccco2)cc1 (centres unmarked)	-22%
COc1ccccc1C1C(C#N)=C(N)Oc2cc(C)n(Cc3ccccn3)c(=O)c21 (centres unmarked)	-2.81%
CCc1ccc2nc(N(CCN(C)C)C(=O)c3ccc4ncsc4c3)sc2c1.Cl	-60.6%
O=C(c1ccc(Cl)cc1)N1CCC(C(=O)N2CCCc3ccccc32)CC1	-76.4%
CC(C)(C)OC(=O)N1CCOCCOCCN(C(=O)OC(C)(C)C)CCOCCOCC1	7%
O=C(CN1CCC(C(=O)c2cccc(Cl)c2)CC1)Nc1ccc(C(=O)O)cc1	16%
CN1CCN(C(=O)/C(=C\c2cccs2)NC(=O)c2cccs2)CC1	-72.5%

SMILES	hERG current change (%, negative = inhibition) at 10uM
C=CCNC(=O)c1cc(-c2ccc(Br)cc2)on1	1.88%
COc1ccc(-n2c(SCC(=O)O)nc3sc4c(c3c2=O)CCC4)cc1	18.9%
CC(C)Cn1c(SCC(=O)N2CCN(S(=O)(=O)c3ccccc3)CC2)nc2ccccc21	0.539%
Cc1ccc(S(=O)(=O)N2CCCCC2)cc1NC(=O)CSc1ncn[nH]1	12%
Cc1ccc(NC(=O)CSc2nc(=O)n(CCN3CCOCC3)c3c2CCCC3)cc1	-27.5%
Cc1ccc(C(NC(=O)N2CCCC2)C(Cl)(Cl)Cl)cc1F (centres unmarked)	19.1%
COc1ccc(/C=C(/NC(=O)c2ccccc2)C(=O)NCc2ccncc2)cc1	-44.5%
O=C(c1cc(-c2ccc(Cl)cc2)n(-c2cc(Cl)ccc2Cl)n1)N1CCOCC1	-68.9%
COc1ccc2c(c1OC)C(=O)OC2C1c2c(cc3c(c2OC)OCO3)CCN1C.Cl (centres unmarked)	-1.88%
CCOC(=O)N1CCN(C(=O)COc2ccc(Br)cc2)CC1	-39.1%
CCOC(=O)c1c(CSc2ccc(C)cc2)n(C)c2cc(Br)c(O)c(CN(C)C)c12.Cl.O	-54.9%
Cc1cc(=O)n(C)c(=O)n1CCCCCOc1cccc([N+](=O)[O-])c1	-57.9%
O=C(CNS(=O)(=O)c1ccc(Br)s1)N1CCCC1	22%
Cc1[nH]c2ccccc2c1CN1CCC(CO)(Cc2ccccc2)CC1	-47.6%
Cc1cc(=O)cc(C)n1-c1ccc(Br)cc1	12.1%
O=C(COc1ccc(Cl)cc1)NCCCNC(=O)c1ccncc1	-36.1%
N#C/C(=N\Nc1ccc(Br)cc1)C(=N)N1CCOCC1	-68.9%
Cc1cccc2nc(CSc3nc4[nH]ncc4c(=O)n3-c3cccc(Cl)c3)cc(=O)n12	-23.3%
CC(=O)N1CCc2c(sc(NC(=O)CS(=O)(=O)c3ccc(F)cc3)c2C(N)=O)C1	15.7%
Cc1cc(C)n(CCN(C)C(=O)CCc2nnc(-c3ccc4c(c3)OCO4)o2)n1	-51.7%
CCOc1ccc(NC(=O)CN(C)C(=O)c2ccc(C3SCCS3)cc2)cc1OCC	-0.427%
COc1ccc([N+](=O)[O-])cc1NC(=O)C(C)OC(=O)c1ccccn1 (centres unmarked)	-7.61%

SMILES	hERG current change (%, negative = inhibition) at 10uM
O=c1c(Oc2ccccc2F)coc2cc(OCc3cnn(-c4ccccc4)c3)ccc12	-55%
C=CCNC(=O)C1CCCN(S(=O)(=O)c2ccc(-n3cnnn3)cc2)C1 (centres unmarked)	-27.5%
COc1ccccc1CN(C)C(=O)c1cc(C)nc2ccccc12	-65.1%
C=CCOc1ccccc1CN1CCC(n2nccc2NC(=O)c2ccccc2)CC1	-64.4%
CC1(C)Cc2c(sc(NC(=O)c3ccc4ncsc4c3)c2C(N)=O)C(C)(C)N1	-30.5%
O=C(NC(=S)Nc1ccccc1N1CCCCC1)c1ccc(-c2cccc([N+](=O)[O-])c2)o1	4.88%
CNC(=O)NC(=O)COC(=O)CCc1nc(=O)c2ccccc2n1C	-19.2%
COc1ccc(O)c(CN2CCCC(C(=O)c3ccccc3SC)C2)c1 (centres unmarked)	-30.9%
COc1ccccc1P(=O)(c1ccccc1)c1ccccc1NC(C)=O (centres unmarked)	14.3%
Nn1c(SCC(=O)NC2CCCCC2)nnc1-c1ccco1	4.3%
S=C(NCCCN1CCOCC1)NC1CCCC1	8.32%
Cc1cccc(NS(=O)(=O)c2cccc3cccnc23)n1	4.27%
COc1ccc(N2CCN(C(C)C(=O)N3CCc4ccccc43)CC2)cc1 (centres unmarked)	-17.7%
Cc1cc(C)nc(/N=C(\N)Nc2cccc(OCc3ccccc3)c2)n1	-74.1%
COc1ccc2c(CC(=O)OCC(=O)NC(N)=O)coc2c1	0.524%
CCN(c1cccc(C)c1)S(=O)(=O)c1ccc2c(c1)NC(=O)CCS2	8.09%
CCc1ccc(S(=O)(=O)NCCc2cn3ccccc3n2)s1	-29.5%
CCOC(=O)c1cccnc1SC(CC)C(=O)NCc1ccco1 (centres unmarked)	-31.5%
COc1ccc(-c2cc(=O)oc3cc(OCC(=O)N4C[C@H]5C[C@@H](C4)c4cccc(=O)n4C5)ccc23)cc1	-53.5%
COC(=O)c1[nH]c2ccc(Cl)cc2c1NC(=O)CN1CCC(C(N)=O)CC1	-2.26%
Cc1ccc(S(=O)(=O)N2CCCC(C)C2)cc1 (centres unmarked)	12.9%
CC(=O)N1CCN(c2ccc(Oc3ccc([N+](=O)[O-])c(C(F)(F)F)c3)cc2)CC1	-59.9%

SMILES	hERG current change (%, negative = inhibition) at 10uM
CCOC(=O)C1CCN(CCC(=O)Nc2cccc(Cl)c2C)CC1	-5.48%
COC(=O)c1[nH]c2ccc(Br)cc2c1NC(=O)CN1CCCCC1CCO (centres unmarked)	-2.6%
O=C(Nc1cccc(NC(=O)c2ccc(Br)cc2)c1)c1ccccc1	18%
CCCn1c(CNC(=O)Cc2ccccc2)nc2ccccc21	-21.3%
CCOc1ccc(C)cc1S(=O)(=O)Nc1ccc(Cl)cn1	-3.98%
COc1ccccc1N1CCN(S(=O)(=O)c2ccccc2F)CC1	-23.3%
Cc1nc2ccccc2nc1CSc1nncs1	5.39%
COCCn1c(=O)c2c(nc3n2CCCN3CCc2ccccc2)n(C)c1=O	-31.2%
O=C1CCC(C(=O)N2CCC(CO)(Cc3ccc(Cl)cc3)CC2)=NN1	-32.5%
COc1ccc(C(NC(=O)CNC(C)=O)C(=O)Nc2ccc(C(C)C)cc2)cc1 (centres unmarked)	-5.76%
Br.CCn1c2c(c(=N)c3c1CCC3)CCCC2	-2.41%
Cc1ccc(C(=O)N2CCN(c3ccc(NC(=O)c4ccc(Br)o4)cc3)CC2)cc1	-68.8%
CC(=O)c1ccc(OCC(=O)N2CCN(S(=O)(=O)c3ccc(C)cc3C)CC2)cc1	-61.6%
O=C(c1cc2c(=O)oc3ccccc3c2s1)N1CCOCC1	-0.51%
CCc1ccc2oc(-c3ccc(OC)cc3)cc(=[NH+]c3cccc(C(=O)O)c3)c2c1.F[B-](F)(F)F	5%
COc1ccc(N2CCN(c3ccc(C(N)=O)cc3[N+](=O)[O-])CC2)cc1	2.51%
Cc1cccc(C2c3[nH]c4ccccc4c3CCN2Cc2cccn2-c2ncccn2)c1 (centres unmarked)	-77.8%
CCN1CCCC1CNC(=O)C(=O)Nc1cccc(OC)c1 (centres unmarked)	-1.67%
CCOC(=O)C1(Cc2ccc(OC)cc2)CCN(C(=O)c2sc(C)nc2C)CC1	1.86%
O=C1CC2(CCN(C(=O)COc3ccc(F)cc3)CC2)Oc2ccccc21	-42.6%
